Records with an inconclusive call do not appear. The source made the active and inactive calls. How the source made its calls, unless noted: active means hit-call score of the fitted dose curve at least 0.9, where 1 is the maximum; inactive means score below 0.9.
How the values were obtained:
[1] = APR_HepG2_CellCycleArrest_24hr: Apredica 24-hour HepG2 Assay for Cell Cycle Arrest (AID 2282905); conditions: imaging, actives raise or lower the signal;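 further: cell cycle arrest scored as ratio of 2N to 4N nuclear DNA content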
In short: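 Compounds (0.39 to 200 uM, final DMSO 0.5% v/v) are applied to HepG2 cells for 24 hours; cells are then fixed, permeabilized and nuclei labeled with Hoechst 33342. Automated imaging measures DNA content, and activity is fitted in both directions against DMSO.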

[2] = APR_HepG2_NuclearSize_24hr: Apredica 24-hour HepG2 Assay for Nuclear Size (AID 2282907); conditions: high-content imaging, actives raise or lower the signal
In short: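 Nuclear size is measured by fluorescence high-content imaging of Hoechst-labelled HepG2 nuclei after 24 hr of treatment (0.39–200 uM, 0.5% DMSO). Cells are fixed in 3.7% formaldehyde before staining, and DMSO serves as the baseline for bidirectional curve fitting.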

[3] = APR_HepG2_CellLoss_24hr: Apredica 24-hour HepG2 Assay for Cell Loss (AID 2282908); conditions: high-content imaging;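 on AC50: fit in both directions so a hit may be cell loss or gain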
In short: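 Nuclear count serves as the viability measure: treated cells are fixed, permeabilized and labelled with Hoechst 33342, and six images per well are analysed to identify valid nuclei. Doses span 0.39–200 uM, and activity in either direction is scored against DMSO.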

[4] = APR_HepG2_MicrotubuleCSK_24hr: Apredica 24-hour HepG2 Assay for Microtubule CSK Stabilty (AID 2282909); conditions: HepG2 microtubule cytoskeleton imaging, actives raise or lower the signal
In short: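 Compounds were applied to HepG2 cells for 24 hours across 0.39–200 uM in duplicate, with final DMSO at 0.5% v/v. Fixed, permeabilized cells were labeled for alpha-tubulin and nuclei, and tubulin fluorescence was quantified by imaging, fitted bidirectionally against DMSO.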

[5] = APR_HepG2_MitoMembPot_24hr: Apredica 24-hour HepG2 Assay for Mitochondrial Membrane Potential (AID 2282911); conditions: imaging, actives raise or lower the signal
In short: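 HepG2, 24 hr dosing, 10 concentrations 0.39–200 uM, 0.5% DMSO final. Live-cell MitoTracker Red CMXRos 250 nM 30 min, then 3.7% formaldehyde fix. HCS fluorescence imaging, 20x; bidirectional fit vs DMSO baseline.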

[6] = APR_HepG2_MitoMass_24hr: Apredica 24-hour HepG2 Assay for Mitochondrial Mass (AID 2282912); conditions: high-content imaging, actives raise or lower the signal
In short: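 After 24 hr of treatment at 0.39 to 200 uM, HepG2 cells take up 250 nM MitoTracker Red CMXRos for 30 min and are then fixed with 3.7% formaldehyde. Per-well images are quantified, and any change in either direction is scored against solvent.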

[7] = APR_HepG2_p53Act_24hr: Apredica 24-hour HepG2 Assay for p53 Activation (AID 2282913); conditions: high-content imaging, actives raise or lower the signal;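 further: p53 protein immunofluorescence averaged per cell in HepG2 with Hoechst nuclei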
In short: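 Read-out: Cy5 immunofluorescence for p53 in fixed, permeabilized HepG2, imaged by HCS with Hoechst-defined nuclei. Dosing was 24 hr at 0.39–200 uM in 0.5% DMSO. Curves were fitted bidirectionally relative to DMSO.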

[8] = APR_HepG2_CellCycleArrest_72hr: Apredica 72-hour HepG2 Assay for Cell Cycle Arrest (AID 2282914); conditions: high-content imaging, actives raise or lower the signal
In short: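 HepG2, 72 hr exposure, 10-point 0.39–200 uM, duplicate, 0.5% DMSO final. Fix 3.7% formaldehyde 30 min RT, Triton X-100 0.5%, Hoechst 33342 2 ug/mL. ArrayScan 20x, six fields/well; DNA content per nucleus; bidirectional fit vs DMSO.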

[9] = APR_HepG2_CellLoss_72hr: Apredica 72-hour HepG2 Assay for Cell Loss (AID 2282915); conditions: high-content imaging
In short: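 HepG2 cells exposed 72 h to compound at 0.39–200 uM (10 concentrations, duplicate) in 0.5% DMSO. Fixed with 3.7% formaldehyde and Hoechst 33342-stained. Imaged at 20x; nuclear count gives cell number, fitted bidirectionally versus DMSO.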

[10] = APR_HepG2_P-H2AX_72hr: Apredica 72-hour HepG2 Assay for H2AX Phosphorylation (AID 2282916); conditions: imaging, actives raise or lower the signal;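 further: phospho-histone H2A.x immunostain intensity per cell marking DNA damage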
In short: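 Human hepatoma HepG2 cells are dosed across ten concentrations (0.39 to 200 uM, 0.5% v/v DMSO) and incubated 72 hr. Phospho-histone H2A.x is then detected by antibody staining alongside c-Jun and Hoechst, and quantified by automated fluorescence imaging.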

[11] = APR_HepG2_MitoMembPot_72hr: Apredica 72-hour HepG2 Assay for Mitochondrial Membrane Potential (AID 2282917); conditions: imaging, actives raise or lower the signal
In short: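 HepG2 cells dosed 72 hr with compound at 0.39–200 uM in duplicate, 0.5% v/v DMSO final. Mitochondria stained with 250 nM MitoTracker Red CMXRos for 30 min before formaldehyde fixation, imaged by high-content fluorescence; bidirectional fit versus DMSO.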

[12] = APR_HepG2_MicrotubuleCSK_72hr: Apredica 72-hour HepG2 Assay for Microtubule CSK Stabilty (AID 2282919); conditions: HepG2 microtubule cytoskeleton, high-content imaging, actives raise or lower the signal
In short: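 HepG2, 72 hr cmpd exposure, 0.39–200 uM (10 pts, duplicate), 0.5% DMSO. 3.7% formaldehyde fix, 0.5% Triton perm, anti-alpha-tubulin/Cy5 plus Hoechst. HCS fluorescence intensity; bidirectional fit vs DMSO baseline; taxol as positive control.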

[13] = APR_HepG2_P-H2AX_24hr: Apredica 24-hour HepG2 Assay for H2AX Phosphorylation (AID 2282920); conditions: high-content imaging, actives raise or lower the signal
In short: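 HCS fluorescence imaging of phospho-H2A.x immunostain (with Hoechst 33342 nuclear counterstain) in HepG2 after 24 hr compound exposure; 10 concentrations, 0.39–200 uM, duplicate wells, 0.5% v/v DMSO. Gain or loss of signal fitted relative to DMSO baseline.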

[14] = APR_HepG2_StressKinase_72hr: Apredica 72-hour HepG2 Assay for Stress Kinase (AID 2282921); conditions: HepG2 stress kinase (phospho-c-Jun) imaging, actives raise or lower the signal
In short: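 After a 72 h compound treatment spanning 0.39 to 200 uM, formaldehyde-fixed cells are labelled for phosphorylated c-Jun and nuclei, imaged by automated fluorescence microscopy, and activity is fitted in both directions relative to DMSO controls.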

[15] = APR_HepG2_StressKinase_24hr: Apredica 24-hour HepG2 Assay for Stress Kinase (AID 2282922); conditions: HepG2 stress kinase (phospho-c-Jun) imaging, actives raise or lower the signal
In short: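 Read-out: phospho-c-Jun immunofluorescence (Cy3 secondary) quantified by high-content imaging at 20x, nuclei defined by Hoechst 33342. Human HepG2 liver cells dosed 24 hr, 0.39–200 uM, DMSO 0.5% v/v; gain or loss of signal fitted relative to DMSO.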

[16] = APR_HepG2_p53Act_72hr: Apredica 72-hour HepG2 Assay for p53 Activation (AID 2282923); conditions: high-content imaging, actives raise or lower the signal;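 further: average cellular p53 protein immunofluorescence intensity in HepG2 cells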
In short: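 Imaging-based endpoint: after 72 hr compound exposure (up to 200 uM, 0.5% DMSO), fixed and permeabilized monolayers were labelled with anti-p53 antibody and imaged; signal change in either direction was fitted relative to DMSO controls.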

[17] = APR_HepG2_MitoMass_72hr: Apredica 72-hour HepG2 Assay for Mitochondrial Mass (AID 2282924); conditions: high-content imaging, actives raise or lower the signal;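 further: MitoTracker Red CMXRos stain intensity per cell imaged as mitochondrial mass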
In short: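 Read-out: MitoTracker Red fluorescence intensity from automated imaging (20x, six fields per well) in human HepG2 liver cells. Dosing ran 72 hr, 0.39–200 uM, 0.5% DMSO; bidirectional curve fitting versus DMSO baseline.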

[18] = APR_HepG2_NuclearSize_72hr: Apredica 72-hour HepG2 Assay for Nuclear Size (AID 2282925); conditions: high-content imaging, actives raise or lower the signal
In short: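 Read-out: nuclear diameter from Hoechst 33342 images (ArrayScan, 20x, six fields/well), via cell-cycle image analysis. HepG2 were dosed 0.39–200 uM for 72 hr in 0.5% DMSO. Bidirectional fit relative to DMSO.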

[19] = ATG_CRE_CIS: Attagene CIS-FACTORIAL HepG2 Assay for human cAMP Responsive Element (CRE) binding protein 3 (AID 2282926); conditions: HepG2 CRE cis-reporter, Attagene multiplexed mRNA; actives raise or lower the signal
In short: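 Readout: fluorescently labelled reporter transcripts resolved by capillary electrophoresis after RT-PCR, taken 24 h post-dosing in transfected HepG2. Endogenous transcription factor activity drives each cis-element reporter; gain or loss of signal fitted relative to DMSO control.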

[20] = ACEA_ER_80hr: ACEA Biosciences xCELLigence Real-Time Cell Analysis on Estrogen Receptor Agonism for Proliferation (AID 2282667; active means hit-call score of the fitted dose curve at least 0.9, where 1 is the maximum); conditions: T47D proliferation, impedance (xCELLigence), 80 h
In short: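 Impedance readout (RT-CES) of T47D proliferation at 80 h post-dose; gain of signal vs DMSO baseline. Compounds: 8 conc, 1:4 serial, top 100 uM final, ≤0.5% DMSO; biological duplicate.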

Measured: AC50

Oc1cccc2cccnc12
active: [1] 15.4 µM | [3] 2.29 µM | [7] 25.9 µM | [8] 1.59 µM | [9] 2.66 µM | [10] 16.9 µM | [14] 18.8 µM | [16] 4.12 µM | [17] 3.1 µM
not listed: [20]
inactive: all other assays above

CC(C)(c1ccccc1)c1ccc(O)c(C(C)(C)c2ccccc2)c1
active: [2] 22 µM | [3] 28.1 µM | [5] 29.4 µM | [7] 40.8 µM | [9] 31.2 µM | [13] 69.5 µM | [15] 134 µM | [17] 30.1 µM | [19] 2.2 µM
not listed: [20]
inactive: all other assays above

CCC(=O)C(CC(C)N(C)C)(c1ccccc1)c1ccccc1 (stereo unspecified)
active: [1] 25.1 µM | [9] 73.6 µM | [10] 73.5 µM | [12] 81.3 µM | [14] 78.9 µM | [16] 69.8 µM
not listed: [20]
inactive: all other assays above

O=C(O)C(F)(F)C(F)(F)C(F)(F)C(F)(F)C(F)(F)C(F)(F)F
active: [9] 14.5 µM | [10] 13.6 µM | [14] 97.8 µM | [16] 10.2 µM | [17] 13 µM | [18] 6.95 µM
not listed: [20]
inactive: all other assays above

CC(C)(OO)c1ccccc1
active: [1] 78.4 µM | [2] 65.1 µM | [3] 72.2 µM | [4] 75.3 µM | [5] 96.2 µM | [7] 65.8 µM | [8] 88.8 µM | [9] 59.9 µM | [10] 56.7 µM | [13] 69.3 µM | [14] 49.4 µM | [16] 45.7 µM
inactive: [6] | [11] | [12] | [15] | [17] | [18] | [19]

CCN1CCC2(CC1)COc1cc3c(cc12)N(C(=O)c1ccc(-c2ccc(-c4nnc(C)o4)cc2C)cc1)CC3
active: [3] 17.5 µM | [6] 7.43 µM | [7] 25.8 µM | [9] 9.88 µM | [10] 41.7 µM | [11] 75.1 µM | [13] 28.9 µM | [14] 5.12 µM | [15] 47.9 µM | [16] 59.8 µM | [17] 44.7 µM
inactive: [1] | [2] | [4] | [5] | [8] | [12] | [18] | [19]

ClCC(Cl)CCl
not listed: [20]
inactive: all other assays above

ClC1(Cl)C2(Cl)C3(Cl)C4(Cl)C(Cl)(Cl)C5(Cl)C3(Cl)C1(Cl)C5(Cl)C24Cl (stereo unspecified)
not listed: [20]
inactive: all other assays above

CCCCCCCCc1ccc(O)cc1
active: [2] 103 µM | [3] 67 µM | [7] 67.3 µM | [8] 52.5 µM | [9] 86.7 µM | [11] 34.6 µM | [17] 95 µM
not listed: [20]
inactive: all other assays above

O=C(Nc1ccc2[nH]ccc2c1)c1cc2cc(F)ccc2n1Cc1cccc(F)c1
inactive: [2] | [6] | [12] | [14] | [15] | [18] | [19]
active: [1] 25.4 µM | [3] 22.5 µM | [4] 19.7 µM | [5] 2.08 µM | [7] 34.5 µM | [8] 35.7 µM | [9] 17.2 µM | [10] 27.8 µM | [11] 1.02 µM | [13] 38.8 µM | [16] 19 µM | [17] 26.9 µM

CCC(C)c1cccc(C(C)CC)c1O (stereo unspecified)
inactive: [20] | [19]

CN(C)N=O
not listed: [20]
inactive: all other assays above
